{"source": "paper PMC11006913", "assay_in_all_cases": "PBM; 200 nM protein, PBS", "conditions_in_all_cases": "dsDNA, one strand shown", "key": {"[1]": {"target": "HOXC10 (Homo sapiens, UniProt Q9NYD6 254-340)", "sequence (Q9NYD6 254-340)": "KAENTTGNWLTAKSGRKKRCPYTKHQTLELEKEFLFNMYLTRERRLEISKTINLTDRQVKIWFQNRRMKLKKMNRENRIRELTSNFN"}, "[2]": {"target": "T1, PAX4 (Homo sapiens, UniProt O43316 9-242, R200K)", "T1 sequence": "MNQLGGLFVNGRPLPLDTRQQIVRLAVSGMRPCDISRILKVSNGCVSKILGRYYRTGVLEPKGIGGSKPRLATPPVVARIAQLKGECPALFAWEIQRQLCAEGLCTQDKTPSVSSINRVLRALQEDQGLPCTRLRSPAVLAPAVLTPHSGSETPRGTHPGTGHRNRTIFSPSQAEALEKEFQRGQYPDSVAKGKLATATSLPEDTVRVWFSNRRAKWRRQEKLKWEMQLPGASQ"}, "[3]": {"target": "T2, PAX4 (Homo sapiens, UniProt O43316 9-242, R227W)", "T2 sequence": "T1 sequence with K192R, R219W"}, "[4]": {"target": "CRX (Homo sapiens, UniProt O43186 26-111, R41L)", "sequence (O43186 26-111 R41L)": "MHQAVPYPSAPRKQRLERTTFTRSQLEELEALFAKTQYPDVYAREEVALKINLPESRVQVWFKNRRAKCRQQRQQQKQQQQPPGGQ"}, "[5]": {"target": "HOXB6 (Homo sapiens, UniProt P17509 132-218, K202E)", "sequence (P17509 132-218 K202E)": "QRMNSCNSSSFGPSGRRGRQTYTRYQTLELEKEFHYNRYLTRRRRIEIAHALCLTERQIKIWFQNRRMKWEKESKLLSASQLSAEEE"}, "[6]": {"target": "MSX2 (Homo sapiens, UniProt P35548 130-214, R199I)", "sequence (P35548 130-214 R199I)": "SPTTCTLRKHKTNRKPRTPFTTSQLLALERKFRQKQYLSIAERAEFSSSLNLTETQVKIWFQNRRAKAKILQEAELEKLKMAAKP"}, "[7]": {"target": "HOXD13 (Homo sapiens, UniProt P35453 263-343, T313R)", "sequence (P35453 263-343 T313R)": "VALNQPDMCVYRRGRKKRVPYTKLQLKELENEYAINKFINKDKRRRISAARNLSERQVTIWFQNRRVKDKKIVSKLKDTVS"}, "[8]": {"target": "HOXD13 (Homo sapiens, UniProt P35453 263-343)", "sequence (P35453 263-343)": "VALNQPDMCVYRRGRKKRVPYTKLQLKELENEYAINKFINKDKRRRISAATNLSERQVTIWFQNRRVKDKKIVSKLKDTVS"}, "[9]": {"target": "HOXC10 (Homo sapiens, UniProt Q9NYD6 254-340, K271E)", "sequence (Q9NYD6 254-340 K271E)": "as the sequence (Q9NYD6 254-340) above, with K18E counted along it"}, "[10]": {"target": "MSX2 (Homo sapiens, UniProt P35548 130-214)", "sequence (P35548 130-214)": "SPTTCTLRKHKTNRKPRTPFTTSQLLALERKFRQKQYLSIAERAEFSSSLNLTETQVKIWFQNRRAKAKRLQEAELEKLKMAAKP"}, "[11]": {"target": "HOXD13 (Homo sapiens, UniProt P35453 263-343, T313A)", "sequence (P35453 263-343 T313A)": "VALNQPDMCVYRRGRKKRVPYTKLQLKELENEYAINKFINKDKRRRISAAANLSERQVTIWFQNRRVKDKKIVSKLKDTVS"}, "[12]": {"target": "MSX2 (Homo sapiens, UniProt P35548 130-214, F161Y)", "sequence (P35548 130-214 F161Y)": "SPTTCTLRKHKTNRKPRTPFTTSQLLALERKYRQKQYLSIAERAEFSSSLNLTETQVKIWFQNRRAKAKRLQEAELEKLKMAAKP"}, "[13]": {"target": "HOXB6 (Homo sapiens, UniProt P17509 132-218)", "sequence (P17509 132-218)": "as the sequence (P17509 132-218 K202E) above, with E71K counted along it"}, "[14]": {"target": "T3, PAX4 (Homo sapiens, UniProt O43316 9-242)", "T3 sequence": "T1 sequence with K192R"}, "[15]": {"target": "T4, PAX4 (Homo sapiens, UniProt O43316 9-242, R200Q)", "T4 sequence": "T1 sequence with K192Q"}, "[16]": {"target": "T5, PAX4 (Homo sapiens, UniProt O43316 9-242, F177V)", "T5 sequence": "T1 sequence with F169V, K192R"}, "[17]": {"target": "T6, PAX4 (Homo sapiens, UniProt O43316 9-242, F177Y)", "T6 sequence": "T1 sequence with F169Y, K192R"}, "[18]": {"target": "PROP1 (Homo sapiens, UniProt O75360 56-141)", "sequence (O75360 56-141)": "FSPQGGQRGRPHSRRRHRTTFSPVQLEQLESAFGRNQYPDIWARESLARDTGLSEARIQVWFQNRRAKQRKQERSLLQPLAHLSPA"}, "[19]": {"target": "PROP1 (Homo sapiens, UniProt O75360 56-141, R99H)", "sequence (O75360 56-141 R99H)": "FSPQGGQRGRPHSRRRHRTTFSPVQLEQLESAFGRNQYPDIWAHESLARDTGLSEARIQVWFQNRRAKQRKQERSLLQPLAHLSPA"}, "[20]": {"target": "PROP1 (Homo sapiens, UniProt O75360 56-141, F88S)", "sequence (O75360 56-141 F88S)": "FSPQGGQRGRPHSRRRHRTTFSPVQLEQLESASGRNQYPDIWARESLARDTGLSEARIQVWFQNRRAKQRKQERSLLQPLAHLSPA"}, "[21]": {"target": "ALX1 (Homo sapiens, UniProt Q15699 118-204, L144V)", "sequence (Q15699 118-204 L144V)": "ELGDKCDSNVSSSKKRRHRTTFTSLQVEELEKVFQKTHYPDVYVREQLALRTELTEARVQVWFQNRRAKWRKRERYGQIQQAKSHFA"}, "[22]": {"target": "ALX1 (Homo sapiens, UniProt Q15699 118-204, L144R)", "sequence (Q15699 118-204 L144R)": "as the sequence (Q15699 118-204 L144V) above, with V27R counted along it"}, "[23]": {"target": "ALX1 (Homo sapiens, UniProt Q15699 118-204)", "sequence (Q15699 118-204)": "as the sequence (Q15699 118-204 L144V) above, with V27L counted along it"}}, "note": "Substitutions are numbered along the chain they refer to."}
{"sequence": "TAATACGA", "values": [{"measurement": "binding signal", "setting": "[1]", "value": "11 upbm affinity estimate (log intensity, higher = more binding, comparable within an allelic series)"}, {"measurement": "binding signal", "setting": "[2]", "value": "11.6 upbm affinity estimate (log intensity, higher = more binding, comparable within an allelic series)"}, {"measurement": "binding signal", "setting": "[3]", "value": "10.9 upbm affinity estimate (log intensity, higher = more binding, comparable within an allelic series)"}, {"measurement": "binding signal", "setting": "[4]", "value": "10.4 upbm affinity estimate (log intensity, higher = more binding, comparable within an allelic series)"}]}
{"sequence": "GGCTAGCC", "values": [{"measurement": "binding signal", "setting": "[1]", "value": "9.92 upbm affinity estimate (log intensity, higher = more binding, comparable within an allelic series)"}, {"measurement": "binding signal", "setting": "[5]", "value": "8.91 upbm affinity estimate (log intensity, higher = more binding, comparable within an allelic series)"}, {"measurement": "binding signal", "setting": "[6]", "value": "9.46 upbm affinity estimate (log intensity, higher = more binding, comparable within an allelic series)"}, {"measurement": "binding signal", "setting": "[7]", "value": "9.4 upbm affinity estimate (log intensity, higher = more binding, comparable within an allelic series)"}, {"measurement": "binding signal", "setting": "[8]", "value": "9.37 upbm affinity estimate (log intensity, higher = more binding, comparable within an allelic series)"}, {"measurement": "binding signal", "setting": "[9]", "value": "9.98 upbm affinity estimate (log intensity, higher = more binding, comparable within an allelic series)"}, {"measurement": "binding signal", "setting": "[10]", "value": "9.52 upbm affinity estimate (log intensity, higher = more binding, comparable within an allelic series)"}, {"measurement": "binding signal", "setting": "[11]", "value": "9.39 upbm affinity estimate (log intensity, higher = more binding, comparable within an allelic series)"}, {"measurement": "binding signal", "setting": "[12]", "value": "9.51 upbm affinity estimate (log intensity, higher = more binding, comparable within an allelic series)"}, {"measurement": "binding signal", "setting": "[13]", "value": "8.87 upbm affinity estimate (log intensity, higher = more binding, comparable within an allelic series)"}]}
{"sequence": "CCCCGGGC", "values": [{"measurement": "binding signal", "setting": "[1]", "value": "9.93 upbm affinity estimate (log intensity, higher = more binding, comparable within an allelic series)"}, {"measurement": "binding signal", "setting": "[7]", "value": "9.37 upbm affinity estimate (log intensity, higher = more binding, comparable within an allelic series)"}, {"measurement": "binding signal", "setting": "[8]", "value": "9.35 upbm affinity estimate (log intensity, higher = more binding, comparable within an allelic series)"}, {"measurement": "binding signal", "setting": "[9]", "value": "9.89 upbm affinity estimate (log intensity, higher = more binding, comparable within an allelic series)"}, {"measurement": "binding signal", "setting": "[11]", "value": "9.35 upbm affinity estimate (log intensity, higher = more binding, comparable within an allelic series)"}]}
{"sequence": "CTCCCCCC", "values": [{"measurement": "binding signal", "setting": "[1]", "value": "9.99 upbm affinity estimate (log intensity, higher = more binding, comparable within an allelic series)"}, {"measurement": "binding signal", "setting": "[2]", "value": "9.31 upbm affinity estimate (log intensity, higher = more binding, comparable within an allelic series)"}, {"measurement": "binding signal", "setting": "[14]", "value": "9.32 upbm affinity estimate (log intensity, higher = more binding, comparable within an allelic series)"}, {"measurement": "binding signal", "setting": "[15]", "value": "9.28 upbm affinity estimate (log intensity, higher = more binding, comparable within an allelic series)"}, {"measurement": "binding signal", "setting": "[16]", "value": "9.04 upbm affinity estimate (log intensity, higher = more binding, comparable within an allelic series)"}, {"measurement": "binding signal", "setting": "[9]", "value": "9.94 upbm affinity estimate (log intensity, higher = more binding, comparable within an allelic series)"}, {"measurement": "binding signal", "setting": "[17]", "value": "9.19 upbm affinity estimate (log intensity, higher = more binding, comparable within an allelic series)"}, {"measurement": "binding signal", "setting": "[18]", "value": "6.67 upbm affinity estimate (log intensity, higher = more binding, comparable within an allelic series)"}, {"measurement": "binding signal", "setting": "[19]", "value": "6.5 upbm affinity estimate (log intensity, higher = more binding, comparable within an allelic series)"}, {"measurement": "binding signal", "setting": "[20]", "value": "5.95 upbm affinity estimate (log intensity, higher = more binding, comparable within an allelic series)"}, {"measurement": "binding signal", "setting": "[3]", "value": "9.13 upbm affinity estimate (log intensity, higher = more binding, comparable within an allelic series)"}]}
{"sequence": "AGCGGGGG", "values": [{"measurement": "binding signal", "setting": "[1]", "value": "10.1 upbm affinity estimate (log intensity, higher = more binding, comparable within an allelic series)"}, {"measurement": "binding signal", "setting": "[2]", "value": "9.03 upbm affinity estimate (log intensity, higher = more binding, comparable within an allelic series)"}, {"measurement": "binding signal", "setting": "[14]", "value": "9.24 upbm affinity estimate (log intensity, higher = more binding, comparable within an allelic series)"}, {"measurement": "binding signal", "setting": "[15]", "value": "9.17 upbm affinity estimate (log intensity, higher = more binding, comparable within an allelic series)"}, {"measurement": "binding signal", "setting": "[16]", "value": "9 upbm affinity estimate (log intensity, higher = more binding, comparable within an allelic series)"}, {"measurement": "binding signal", "setting": "[9]", "value": "9.93 upbm affinity estimate (log intensity, higher = more binding, comparable within an allelic series)"}, {"measurement": "binding signal", "setting": "[17]", "value": "9.11 upbm affinity estimate (log intensity, higher = more binding, comparable within an allelic series)"}, {"measurement": "binding signal", "setting": "[18]", "value": "6.68 upbm affinity estimate (log intensity, higher = more binding, comparable within an allelic series)"}, {"measurement": "binding signal", "setting": "[19]", "value": "6.47 upbm affinity estimate (log intensity, higher = more binding, comparable within an allelic series)"}, {"measurement": "binding signal", "setting": "[20]", "value": "6.14 upbm affinity estimate (log intensity, higher = more binding, comparable within an allelic series)"}, {"measurement": "binding signal", "setting": "[3]", "value": "9.16 upbm affinity estimate (log intensity, higher = more binding, comparable within an allelic series)"}]}
{"sequence": "ACCCGAGC", "values": [{"measurement": "binding signal", "setting": "[1]", "value": "10.1 upbm affinity estimate (log intensity, higher = more binding, comparable within an allelic series)"}, {"measurement": "binding signal", "setting": "[2]", "value": "9.37 upbm affinity estimate (log intensity, higher = more binding, comparable within an allelic series)"}, {"measurement": "binding signal", "setting": "[14]", "value": "9.24 upbm affinity estimate (log intensity, higher = more binding, comparable within an allelic series)"}, {"measurement": "binding signal", "setting": "[21]", "value": "6.62 upbm affinity estimate (log intensity, higher = more binding, comparable within an allelic series)"}, {"measurement": "binding signal", "setting": "[15]", "value": "9.32 upbm affinity estimate (log intensity, higher = more binding, comparable within an allelic series)"}, {"measurement": "binding signal", "setting": "[22]", "value": "6.43 upbm affinity estimate (log intensity, higher = more binding, comparable within an allelic series)"}, {"measurement": "binding signal", "setting": "[16]", "value": "9.28 upbm affinity estimate (log intensity, higher = more binding, comparable within an allelic series)"}, {"measurement": "binding signal", "setting": "[9]", "value": "10 upbm affinity estimate (log intensity, higher = more binding, comparable within an allelic series)"}, {"measurement": "binding signal", "setting": "[17]", "value": "9.29 upbm affinity estimate (log intensity, higher = more binding, comparable within an allelic series)"}, {"measurement": "binding signal", "setting": "[3]", "value": "9.37 upbm affinity estimate (log intensity, higher = more binding, comparable within an allelic series)"}, {"measurement": "binding signal", "setting": "[23]", "value": "6.4 upbm affinity estimate (log intensity, higher = more binding, comparable within an allelic series)"}]}
